Experimental data taken from PubChem BioAssay (NCI).
About 83,000 compounds went through this panel and 20% of them were active in at least one assay; those are over-represented in the sample as a whole.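 Note: values are percent growth. 100 is the growth of untreated cells, values between 100 and 0 indicate rising inhibition; between -100 and 0 indicates cell death.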 Values without a mark were called inactive. Calls of active or inactive are those of the source. How the source made its calls: active means growth percent below 10; inactive means the rest.

Each compound was assayed on HL-60(TB) leukemia (assay: NCI-60 one-dose screen, 48 h (100 = growth as untreated, 0 = no growth, -100 = all killed)). Conditions: 10 µM unless noted.

Row | SMILES | growth
1 | Cc1[nH]c(C(=O)Nc2ccc(S(=O)(=O)N3CCCCC3)cc2OCCOCCOCCOCCOCCOCCOCCOCCOCCOc2cc(S(=O)(=O)N3CCCCC3)ccc2NC(=O)c2[nH]c(C)c3c2CCCCC3=O)c2c1C(=O)CCCC2 | 10.7%
2 | C/C(=N/Nc1nc(N/N=C(/C)c2ccc([N+](=O)[O-])cc2)nc(N2CCOCC2)n1)c1ccc([N+](=O)[O-])cc1 | 92.6%
3 | Cc1ccc2ccc3ccc(C)nc3c2n1.Cc1ccc2ccc3ccc(C)nc3c2n1.Oc1c(Cl)cc(Cl)c2ccc(CN3CCCCC3)nc12.[Ru] | -52.1% (active)
4 | CCc1nnc(NC(=O)c2cc(-c3ccc(Cl)cc3Cl)oc2C)s1 | 88.5%
5 | O=C(c1ccc(O)cc1)[C@@H]1CN[C@@]2(C(=O)Nc3ccccc32)[C@H]1c1ccc(F)cc1 | 95.4%
6 | OC1CCN(CCCOc2c3ccccc3nc3c2oc2ccc(Cl)cc23)CC1 | 14.4%
7 | COc1cc(/C=C/C(=O)c2cc(OC)c(OC)c(OC)c2)ccc1Oc1nc(NCCO)nc(N2CCOCC2)n1 | -5.23% (active)
8 | O=C(/C=C/Nc1ccc(S(=O)(=O)Nc2ncccn2)cc1)c1ccc(N=Cc2c(O)[nH]c3ccccc23)cc1 | 99.6%
9 | Cc1cc(C)n(C(=O)c2sc(=S)n(-c3ccccc3)c2N=Nc2c(N)n[nH]c2N)n1 | 110%
10 | COc1ccc(/C=C2\SC(=Nc3cc(C)[nH]n3)NC2=O)cc1 | 87.1%
11 | COC(=O)C(Cc1ccccc1)Nc1nc(NC(Cc2ccccc2)C(=O)OC)nc(N2CCOCC2)n1 (stereo unspecified) | 103%
12 | CC(=O)OCCCCN1C=C/C(=C\C(=O)n2ccc3ccccc32)c2ccccc21 | 98.6%
13 | CCOC(=O)c1c(NC(=O)c2cccc(C(F)(F)F)c2)sc2c3c(ccc12)OCN(C)C3 | -56.3% (active)
14 | CCCC(=O)NC(c1cccnc1)c1cc(C)c2cccnc2c1O (stereo unspecified) | 1.38% (active)
15 | CN1C(=O)N(c2ccccc2)C2N=C(N/N=C/c3ccccc3)SC21 (stereo unspecified) | -6.56% (active)
16 | COc1cc(-c2nc(-c3ccccc3)[nH]c2-c2ccnc(NCCCNS(=O)(=O)c3cccc(F)c3)n2)ccc1F | 94.8%
17 | Cc1ccc2c(n1)C(=O)C(Cl)=C(Nc1ccc(C(=O)OC(C)(C)C)cc1)C2=O | 4.87% [9.25 µM] (active)
18 | Nc1nc(N)c2c(n1)NC(c1ccccc1)CC(c1ccc(Nc3nc(NCCO)nc(Nc4ccc(Cl)cc4)n3)cc1)=N2 (stereo unspecified) | 2.55% (active)
19 | Cc1ccc(CNS(=O)(=O)/N=C2\NC(=O)NC2=C(Cl)Cl)cc1 | 28.6%
20 | NC(=O)c1cccc(C#CCNC[C@H]2C[C@@H](n3ccc4c(Cl)ncnc43)[C@H](O)[C@@H]2O)c1 | 102%
21 | CN1CCN(c2nc(-c3cnc4ccccc4n3)cc3ccccc23)CC1 | -36.2% (active)
22 | CC(=O)c1ccc(Nc2nc(SCC(C)C)nc(-c3ccccc3)c2C#N)cc1 | 101%
23 | C#C[C@]1(O)CC[C@H]2[C@@H]3CC=C4c5sc(Nc6cc(Cl)ccn6)nc5CC[C@]4(C)[C@H]3CC[C@@]21C | 2.68% (active)
24 | O=C(CSc1nnc(-c2ccc3nc(-c4ccc(Cl)cc4)[nH]c3c2)o1)Nc1ccc(C(=O)/C=C/c2ccc(Cl)cc2)cc1 | 86%
25 | COc1cccc(-c2nn(-c3ccccc3)cc2-c2ccnc(N3CCN(C(=O)c4ccccc4)CC3)c2)c1 | 34.8%
26 | COc1ccc(/C=N/Nc2ccnc3cc(Cl)ccc23)cc1Cl | -37.5% (active)
